# PubChem BioAssay (NCI)
# Compounds without any hit were thinned out: in the full panel of roughly 83,000, 20% have a hit.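 Testing used 96-well plates and a 48-hour single-concentration exposure. Example: -40 means 40% of the starting cells died.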 A number with no mark means an inactive call. The source made the active and inactive calls.
# System: COLO 205 colon
# Test: NCI-60 one-dose screen, 48 h (100 = growth as untreated, 0 = no growth, -100 = all killed)
# Details: 10 µM unless noted
# Description: Cells are grown in 96 well plates and exposed to the test compound for 48 hours. Compounds are tested at a single concentration, which is 10^-5 M for most compounds. The reported endpoint is percent growth (GI% or GIPRCNT), where numbers from 0 - 100% represent growth inhibition, and numbers from -100% - 0 represent cell death. For example, a value of 40 represents 60% growth inhibition. A value of 0 means no net growth occurred over the course of the experiment. A value of -40 indicates 40% of cells at the beginning of the experiment died by the end of the experiment. A value of -100 means all cells are dead at the end of the experiment.
# NCI-60 Human Tumor Cell Lines Screen was performed using the standard one-dose NCI protocol, which is described in more detail at https://dtp.cancer.gov/discovery_development/nci-60/default.htm.
# Compounds with GIPRCNT values below 10 were considered active. Activity score was based on GIPRCNT using the following formula: […]
# Score is 0 for GIPRCNT values of 100 or above, 50 for GIPRCNT values of 0, and 100 for GIPRCNT values of -100.
row,SMILES,growth
1,O=C(Nn1c2c(sc1=Nc1ccccc1)C(=O)c1ccccc1C2=O)c1cc2ccc1CCc1ccc(cc1)CC2,102%
2,N#CC1=C(N)Oc2c(sc3c(Br)cccc23)C1c1ccc(F)cc1 (stereo not given),-35.7% (active)
3,COc1cc(/C=C/C(=O)c2cccc(Nc3nc(Nc4ccccc4)nc(Nc4ccccc4)n3)c2)cc(OC)c1OC,61.2%
4,O=C(NCc1ccccc1)Nc1ccccc1CNc1nc(Nc2ccc(OCCN3CCCC3)cc2)ncc1Cl,112%
5,CN(C)c1ccc(/C=C/C(=O)c2ccc(-n3cc(CN4CCN(c5cc6c(cc5F)c(=O)c(C(=O)O)cn6C5CC5)CC4)nn3)cc2)cc1,105%
6,CC(=O)OCc1nc(C#N)c(N(C)C)o1,105%
7,CCCCC[C@@H]1Cc2cc(O)c(C(=O)O)c3c2[C@H](C[C@]2(OC[C@@H](CC(=O)[C@@](C)(CC)C(=O)OC)[C@@H]2C)O3)O1,145%
8,OCCNCCCOc1ccc2ncnc(Nc3ccc(Oc4cccc(C(F)(F)F)c4)c(Cl)c3)c2c1,-27.7% (active)
9,CN(C)CCNc1nc2c3cc(Cl)ccc3nn2c2ccccc12,26.3%
10,COc1ccc(C2c3sc4c(F)cccc4c3Oc3nc[nH]c(=O)c32)cc1 (stereo not given),108%
11,COc1cc(C(=O)n2nc(N3CCN(C)CC3)c3cc(N)ccc32)cc(OC)c1OC,107%
12,CN1CCN(Cc2ccc3c(NNC(=O)c4ccccc4)nc4cc(F)ccc4n23)CC1,19.5%
13,COc1cc(-c2cc(-c3cccs3)c(C#N)c(N3CCOCC3)n2)cc(OC)c1OC,56.4%
14,CN(CCOc1ccc(C#N)cc1)CCOc1ccc(C#N)cc1,52.1%
15,O=C(/C=C/c1ccc(Cl)cc1)c1cccc(Nc2nc(Nc3ccccc3)nc(Nc3ccccc3)n2)c1,93.1%
16,Cc1ccc(Sc2nnc(/N=C3\C(=O)Nc4ccccc43)s2)cc1,116%
17,CS(=O)(=O)Nc1cc(-c2ccc3ncnc(Nc4ccc5c(cnn5Cc5ccccn5)c4)c3c2)cnc1Cl,93.1%
18,CC(C)NC1CCC(Nc2ccnc3cc(Cl)ccc23)CC1 (stereo not given),69.3%
19,Brc1ccc2[nH]cc(-c3nonc3-c3c[nH]c4ccccc34)c2c1,36.3%
20,COc1ccc2[nH]cc(-c3nc(-c4c[nH]c5ccncc45)cs3)c2c1,-62.8% (active)

row,SMILES,growth
1,CCNc1cc(-c2cccc(OC(F)(F)F)c2)nc2ccc(N3CCCC3)cc12,-65.9% (active)
2,O=S(=O)(NCCNc1nccc(-c2c(-c3cccc(F)c3)nc3occn23)n1)c1ccc(Br)cc1,85.4%
3,COc1ccc(-c2nc3c(c(-c4ccccc4)nn3-c3ccccc3)c(-c3ccc(N4CCN(C)CC4)cc3)c2C#N)cc1,114%
4,C#Cc1ccc(NC(=O)c2ccc(/C=C/C(=O)c3nccn3C)cc2)cc1,-53.7% (active)
5,COc1ccccc1Nc1nc2c(s1)C1=CC[C@H]3[C@@H]4CC[C@H]([C@H](C)CCCC(C)C)[C@@]4(C)CC[C@@H]3[C@@]1(C)CC2,106%
6,Cc1nc2ncnc(Cl)c2[nH]1,113%
7,N#Cc1c(NC(=O)c2ccccc2)sc2c1CCC(=O)C2,-46.4% (active)
8,N#CC1=C(N)Oc2c(sc3c(F)cccc23)C1c1ccc(F)cc1 (stereo not given),13%
9,COC(C(=O)[C@@H](O)[C@@H](C)O)[C@@H]1Cc2cc3cc(O[C@H]4C[C@@H](O[C@H]5C[C@@H](O)[C@H](O)C(C)O5)[C@H](O)C(C)O4)cc(O)c3c(O)c2C(=O)[C@H]1O[C@H]1C[C@@H](O[C@H]2C[C@@H](O[C@H]3C[C@@H](OC)[C@H](O)C(C)O3)[C@@H](O)C(C)O2)[C@H](O)C(C)O1 (stereo not given in full),31.2%
10,O=C(COc1ccc(-c2nc3ccccc3[nH]2)cc1)N=Nc1c(O)[nH]c2ccc(Cl)cc12,53.3%
11,CCOC(=O)c1[nH]c(=O)c2c(C)nc(-c3ccccc3)cc2c1O,117%
12,Clc1ccc2c(c1)N(c1ncnc3ccc(-c4cnc5[nH]ncc5c4)cc13)CC2,31.1%
13,COC(=O)[C@H]1CCCN1C[C@@H](O)CN1C(=O)/C(=C\c2cc(OC)c(OC)c(OC)c2)c2ccccc21,121%
14,O=C(NNC(=O)c1ccc(-n2cc(-c3ccccc3)nn2)cc1)Nc1ccccc1,111%
15,CC/C(=C(/c1ccc(Cl)cc1)c1ccc(OCCN2CCCC2)cc1)c1ccc(OC)cc1,64.7%
16,O=C1COCCN1c1ccc(Nc2nc(Cl)nc(OCc3cn(Cc4ccccc4)nn3)n2)cc1,105%
17,Cc1ccc2c(n1)C(=O)c1[nH]c3ccccc3c1C2=O,23.9%
18,CC(O)c1cnc(/C=C2\SC(=S)N(Cc3ccccc3)C2=O)s1 (stereo not given),35.7%
19,CN1CCN(c2ccc(C(=O)Nc3cccc(C#Cc4cccc5[nH]nc(N)c45)c3)cc2C(F)(F)F)CC1,-72.9% (active)
20,O=C(/C=C/c1cccs1)c1ccc(Cl)nc1,108%
